# Screening data deposited in PubChem by National Center for Advancing Translational Sciences (NCATS).
# S-ASM inh = human S-ASM enzyme inhibition; P17405; placental ASM, HMU-PC fluorogenic substrate, 60 min; Potency, µM (highest dose often 57.5 µM), without a hit: at the top dose activity change, negative = inhibition, hits mostly inhibitors; hit rate 0.006% among 340,000; note: potency is the fitted concentration of half-maximal effect
# Target sequence (P17405 47-631 limits assumed): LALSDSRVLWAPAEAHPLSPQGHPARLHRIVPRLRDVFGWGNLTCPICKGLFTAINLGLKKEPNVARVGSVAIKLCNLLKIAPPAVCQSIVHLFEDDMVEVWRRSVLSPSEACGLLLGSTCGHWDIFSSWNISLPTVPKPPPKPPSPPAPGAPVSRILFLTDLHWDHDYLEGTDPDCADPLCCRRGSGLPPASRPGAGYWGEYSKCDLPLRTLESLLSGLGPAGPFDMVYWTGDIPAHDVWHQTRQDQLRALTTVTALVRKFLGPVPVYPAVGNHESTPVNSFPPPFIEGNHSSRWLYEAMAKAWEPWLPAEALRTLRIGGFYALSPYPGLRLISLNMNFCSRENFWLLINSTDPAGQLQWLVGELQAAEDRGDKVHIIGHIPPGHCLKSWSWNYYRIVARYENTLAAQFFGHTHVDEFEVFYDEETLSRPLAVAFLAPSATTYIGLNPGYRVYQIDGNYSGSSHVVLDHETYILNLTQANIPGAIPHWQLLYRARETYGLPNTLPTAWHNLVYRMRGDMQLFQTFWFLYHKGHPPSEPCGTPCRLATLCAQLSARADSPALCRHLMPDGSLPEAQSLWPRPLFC
#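 Human placenta-derived ASM enzyme was preincubated with compound for 10 minutes at room temperature, then given fluorogenic substrate HMU-PC0 (9 uM final) for 60 minutes at 37 °C; a pH 10 stop preceded fluorescence reading at Ex 386/Em 447 nm.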
# DT40 TDP1 no CPT = qHTS for Inhibitors of human tyrosyl-DNA phosphodiesterase 1 (TDP1): qHTS in cells in absence of CPT | DT40 Tdp1-/- hTDP1 cells, no CPT, ATP luminescence, 48 h | Potency, µM (titrated, usually from 46.2 µM), inactives show top-dose activity change, negative = growth inhibition, hits mostly inhibitors | hit rate 15% among 420,000 | AID 686978, 2013; note: potency is the fitted concentration of half-maximal effect; % is set by controls: 0 for no effect and ±100 for the full control effect; nearly all actives have a fitted effect of over 55% in size
#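 Compound effects on proliferation are scored in DT40 Tdp1-/-;hTDP1 cells in the absence of CPT. ATP levels (CellTiter-Glo luminescence) are recorded after a ≥48 hr, 37 °C incubation.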
# TDP1 cell CPT = DT40-hTDP1 cell growth loss with CPT; chicken DT40 Tdp1-/-;hTDP1 cells + 20 nM CPT, ATP luminescence, 48 h; Potency, µM (series often up to 46.2 µM), without a hit: at the highest dose activity change, negative = growth inhibition, usual class: inhibitors; hit rate 12% among 420,000; note: potency is the fitted concentration of half-maximal effect; % is set by controls: 0 for no effect and ±100 for the full control effect; nearly all actives have a fitted effect of over 55% in size
#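 Chicken DT40 Tdp1-/- cells complemented with human TDP1, 400 cells/well, exposed to compounds plus 20 nM camptothecin for at least 48 h at 37 C; viability read as ATP content by CellTiter-Glo luminescence.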
# TGFb SMAD3 inh = blocks TGF-b signaling | AID 588855 | HepG2 CAGA-GFP TGF-b/SMAD3 reporter, GFP fluorescence, 18 h; TGF-beta stimulated, 500 pg/mL final | hit rate 1.2% among 410,000 | Potency, µM (doses to about 46.1 µM), inactives show at the top dose activity, negative = inhibition, actives largely listed as inhibitors; note: potency is the fitted concentration of half-maximal effect; % is set by controls: 0 for no effect and ±100 for the full control effect; nearly all actives have a fitted effect of over 65% in size
#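 GFP signal (ex488/em500-530) from TGF-beta-stimulated HEPG2 CAGA-GFP cells, 500 pg/mL final, 18 h at 37 degrees C in DMEM plus 1% FBS, normalized to unstimulated and DMSO-stimulated controls.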
# IL1B secr inh = inhibitors of inflammasome signaling (IL-1 beta secretion) | AID 743279 | THP-1 LPS/ATP IL-1B secretion, AlphaLISA, 16 h; hits give low values | activity change, % at 57.5 µM | hit rate 4.7% among 360,000; in the data active = activity change below about -50%; inconclusive = mostly about -30% to -49%; note: % is set by controls: 0 for no effect and ±100 for the full control effect
#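 THP-1 cells pretreated 1 hr with compounds (up to 57.5 uM final), then stimulated with LPS (250 ng/mL final) plus ATP (1.25 mM final); secreted IL-1B measured by AlphaLISA after 16 hr, decreased signal indicating inhibition.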
# HepG2 viability = HepG2 cytotoxicity, counter-screen for TGF-b inhibitors; HepG2 CAGA-GFP viability, ATP luminescence, 18 h; AID 588856; hit rate 0.76% among 410,000; Potency, µM (doses to about 46.1 µM), for inactives: top-dose activity change, negative = cytotoxicity, most hits filed as cytotoxic; note: potency is the fitted concentration of half-maximal effect
#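 CellTiter-Glo luminescence gave cytotoxicity after 18 hours at 37 degrees C. The cells were HepG2 CAGA-GFP in 1% FBS DMEM, stimulated with 500 pg/mL TGF-beta after compound addition. %Activity was normalised to no-cell wells (complete cell-killing) and DMSO (no toxicity), and curves were fitted and classified.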
# * hit, by the source's call; ? = inconclusive; . = no result shown; [ ] = remark or other dose. Hits are enriched below; roughly 19% of the tested compounds scored in any of these assays. Unless noted, calls come from the whole dose curve; as a rule, active = well fitted curve in the direction sought with a large enough effect; inconclusive = small, poorly fitted or top-dose-only effect, or another doubt; inactive = no such curve, though single readings can be large; an effect the other way counts as inactive or inconclusive.
SMILES,S-ASM inh,DT40 TDP1 no CPT,TDP1 cell CPT,TGFb SMAD3 inh,IL1B secr inh,HepG2 viability
O=c1c(Cl)c(Nc2cccc(Cl)c2)cnn1-c1nc2ccccc2s1,-10.9%,?,-38.7%,-16.4%,-29.0,-14.1%
Cc1ccc2c(CNCc3cccc(Cl)c3)c(C(=O)O)n(Cc3ccc(F)cc3Cl)c2c1,.,3.26µM*,3.26µM*,-0.3%,.,-49.5%
Cc1cccc(-n2c(N)cc(=O)nc2SCC(=O)Nc2nnc(C)s2)c1,0.2%,3.9%,6.6%,?,15.3,-5.6%
Cc1ccc(S(=O)(=O)Nc2cc3c(cc2NCc2ccccc2)n(C)c(=O)n3C)c(C)c1,.,23.1µM*,8.2µM*,6.0%,.,-42.9%
O=C1c2cccc3c(N4CCOCC4)c([N+](=O)[O-])cc(c23)C(=O)N1c1cccc2ccccc12,-21.6%,18.4µM*,11.6µM*,14.6%,-6.3,6.1%
CCOc1ccccc1NC(=O)CCc1c(C)nc2c(c(C)nn2-c2ccccc2)c1C,.,16.4µM*,16.4µM*,4.2%,.,0.4%
CC(=O)N1c2ccc(S(=O)(=O)N3CCC(C(=O)N4CCC(C)CC4)CC3)cc2CC1C (stereo unspecified),3.5%,?,?,-21.2%,?,11.3%
CC(C)C[C@H](NC(=O)[C@@H](O)[C@H](N)Cc1ccccc1)C(=O)O,.,22.4µM*,-20.3%[92.5 µM],.,.,.
Cc1ccc(NC(=O)c2ccc(Cl)cc2Cl)c(C(=O)c2ccccc2)c1,.,?,?,?,.,-27.2%
CCc1cccc(CC)c1NC(=O)/C(C#N)=C/c1ccccc1C(F)(F)F,-2.5%,20.6µM*,?,12.6µM*,-98.6*,-94.7%
O=C(CSC1=NS(=O)(=O)c2ccccc2N1)N1CCCCC1,-0.2%,9.3%,-8.1%,0.0%,11.2,-1.5%
Cc1csc(NC(=O)C2CCN(S(=O)(=O)c3cccs3)CC2)n1,0.9%,-3.9%,?,?,-19.7,-19.5%
Cn1cc2c(=O)n(/N=C/c3ccccc3)cnc2n1,5.0%,-8.1%,-5.8%,2.5%,-5.9,-6.5%
Cc1cccc(NC(=O)COc2ccccc2C(=O)NC(C)c2ccccc2)c1 (stereo unspecified),-11.7%,29.1µM*,?,?,13.6,-53.6%
COc1ccccc1-c1cc2nc(NCCOc3ccccc3)ccn2n1,.,16.4µM*,18.4µM*,?,-1.9,-38.1%
O=C(Cc1ccc2c(c1)OCO2)N1CCOc2ccc(CN3CCOCC3)cc2C1,.,-17.1%,2.3%[9.04 µM],.,.,.
CCCCn1c(N)c(N(CC(C)C)C(=O)c2ccc3c(c2)NC(=O)C(C)S3)c(=O)[nH]c1=O (stereo unspecified),9.0%,-21.2%,6.3%,-7.5%,27.2,4.0%
COc1cc2c(NC3CCN(C)CC3)nc(N3CCCN(C)CC3)nc2cc1O,.,-20.4%,12.6%,.,.,.
Cc1cc(-c2nnc(SCC(=O)Nc3ccccc3C(F)(F)F)o2)c(C)n1-c1ccccc1,-0.9%,?,-16.1%,4.0%,-11.8,-0.1%
CCC[C@@H](CN1CCC[C@H]1CN1C(N)=NC[C@@H]1Cc1ccccc1)N1C[C@@H]([C@H](C)CC)N(CCCC2CCCC2)C1=N,3.4%,8.2µM*,10.3µM*,?,-96.3*,-63.3%
Cc1ccc(-c2csc(C(O)c3ccccc3)n2)cc1C (stereo unspecified),.,?,?,-5.4%,7.3,-21.6%
Cc1cc(N)n2ncc(-c3ccc(Cl)cc3)c2n1,-1.5%,?,18.4µM*,2.0%,-13.7,-45.4%
Cc1cccc(N2C(=O)c3cccc4c(N5CCCCC5)c([N+](=O)[O-])cc(c34)C2=O)c1C,-1.3%,?,?,0.7%,0.0,1.6%
COc1ccc(C2=NN(CCC(=O)NC3CCCCC3C)C(=O)CC2)cc1 (stereo unspecified),.,?,-24.2%,-14.0%,-15.6,-14.0%
Cc1nc2ncnn2c(C)c1CCC(=O)NCc1cccc(Cl)c1,.,-2.9%,15.4%,13.6%,.,-15.3%
SMILES,S-ASM inh,DT40 TDP1 no CPT,TDP1 cell CPT,TGFb SMAD3 inh,IL1B secr inh,HepG2 viability
Cc1nc(P(=O)(c2ccccc2)c2ccccc2)c(N2CCOCC2)o1,3.3%,0.5%,-10.7%,-5.0%,-18.9,0.0%
COc1cccc(CN(C(=O)c2cccc(C)c2)C2CCS(=O)(=O)C2)c1 (stereo unspecified),.,1.2%,-2.8%,-23.1%,.,-0.8%
Cc1cccc(N2CCN(S(=O)(=O)c3cccs3)CC2)c1C,-5.9%,3.6%,-0.3%,?,?,-32.0%
CCN1CCN(c2nc(Nc3ccc(C)c(C)c3)nc(N)c2[N+](=O)[O-])CC1,-17.7%,23.1µM*,-22.5%,15.5%,?,14.8%
CC(=O)c1ccc(NC(=O)c2nc(-c3ccccc3)n(-c3ccccc3)n2)cc1,.,20.6µM*,?,4.6%,.,-33.1%
Cc1ccc2c(CC(=O)N(Cc3ccc(N(C)C)cc3)Cc3ccco3)coc2c1C,.,18.4µM*,16.4µM*,?,.,-20.5%
O=C(COC(=O)CCc1ccccc1)Nc1ccc(F)cc1Cl,4.7%,-21.6%,-3.7%,-25.4%,11.2,5.8%
CC1(C(=O)N2CCCCC2)CCN1C(=O)C1(c2ccccc2)CC1 (stereo unspecified),.,-6.5%,0.5%,-1.6%,21.2,0.1%
O=C1Nc2ccccc2/C1=C\C(=O)c1ccccc1,-6.8%,2.06µM*,2.91µM*,?,-20.7,-77.1%
COc1cccc(CNCCCSc2nnnn2C)c1OC,.,-10.1%,-15.5%,22.1%,.,1.1%
COCCN=C1N[C@@H](c2ccccc2)C(C(=O)OC)=C(C)N1Cc1ccccc1,10.1%,23.1µM*,?,0.9%,-16.6,-16.3%
COc1cccc(OC)c1OC(=O)c1ccccc1,-2.6%,-14.6%,-0.3%,-13.0%,-8.7,-3.8%
O=C(Nc1ccccc1)c1cc(C2COCCN2C(=O)c2ccccn2)on1 (stereo unspecified),.,?,-10.1%,-3.9%,-1.3,-3.4%
Cc1cccc(N(CC(=O)NC2CCCC2)C(=O)c2cc3cc4cccc(C)c4nc3s2)c1C,-2.5%,16.4µM*,18.4µM*,3.8%,?,-2.4%
CC1(C(=O)NS(=O)(=O)c2cccc(F)c2)CCN1C(=O)c1ccccc1CCc1ccccc1 (stereo unspecified),.,-28.4%,?,9.4%,0.0,-0.9%
